# PLK1 PBD inh = Plk1 (human) PBD binding inhibition. Plk1 PBD phosphopeptide binding, fluorescence polarization. P53350. hit rate 0.13% among 97,000. inhibition, %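 (tested at about 20 µM)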; in the data active = inhibition above about 34%, passing the limit was not always enough
# Cav32 inh = human Cav3.2 channel inhibition, primary screen. AID 449739. hit rate 4% among 100,000. Cav3.2-expressing cells, Fluo-4 calcium fluorescence FDSS; stronger effect = lower value. B-score at 10 µM. O95180;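 active = single-dose well whose peak fluorescence ratio is a statistical outlier from its plate by either plate-standardised score or position-corrected B-score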
# sdo1 growth = restores growth of sdo1-depleted yeast | S. cerevisiae sdo1-depleted JHY4D growth rescue, OD600 30 h; stronger effect = higher value; pdr5 snq2 efflux-pump mutant strain | hit rate 0.21% among 140,000 | AID 817 | z-score at 10 µM;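 active = z-score above 3 at both the 24 hr and the 30 hr optical density reads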;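 note: z-score against mean and SD of all compound wells on the same plate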
# PLK1 kinase inh = blocks human PLK1 kinase activity; hit rate 0.53% among 97,000; inhibition, % at 10 µM; recombinant PLK1 kinase, TR-FRET peptide phosphorylation; P53350;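 active = inhibition of 50% or more in the single-concentration screen; inactive = inhibition below 50%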;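 note: 0% = DMSO max control and 100% = H-89 dihydrochloride min control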
# DAT uptake mod = human DAT dopamine uptake with cocaine, either direction; Q01959; LLC-PK1 hDAT cells, [14C]-dopamine uptake with cocaine IC80; actives deviate in either direction; B-score at 10 µM; hit rate 1.3% among 110,000; AID 449768;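 active = Z score or B-score, a plate-position-corrected score, falls beyond the plate's 99.7% confidence bounds, in either direction; inactive = both scores lie inside the 99.7% bounds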;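 note: scored against the spread of the other compound wells on the same plate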
# Pyk2 oligo antag = blocks oligomerization of human Pyk2 in cells; Q293 cells, Pyk2 FERM NanoBiT luminescence; stronger effect = lower value; z-score (the deposit names both 25 µM and 10 µM); Q14289; AID 1347419; hit rate 0.83% among 99,000;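 active = Z-score of -3 or lower, scaled per plate to the spread of control and sample wells; inactive = z-score above -3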;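 note: negative z-score means lost luminescence so less FERM oligomerization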
# * = called active by the depositor; / = no result shown; [ ] = another dose, or the depositor's remark. A selection: hits, their analogues and other compounds. The true share with any hit is near 4.7%.
SMILES,PLK1 PBD inh,Cav32 inh,sdo1 growth,PLK1 kinase inh,DAT uptake mod,Pyk2 oligo antag
CCN=c1scc(C)n1/N=C/c1ccc(O)c(O)c1O,-8.8,0.928,1.07,54.6*,-0.542,-1.13
Cn1cccc1Cc1nnc(SCC(=O)Nc2cccc(F)c2)n1-c1ccc(F)cc1,/,-7.32*,-0.73,/,-0.718,/
CC(C)n1nc(Cc2cccc3ccccc23)c(C#N)c1N,/,-0.554,/,/,0.138,/
Cc1ccc(-c2nnn(CC(=O)N(c3ccccc3F)C(CC(C)C)C(=O)NCC3CCCO3)n2)cc1 (stereo not given),0.3,-4.43*,0.65,-11.9,0.321,-0.24
O=C(COc1ccc(Cl)cc1Br)NC(=O)NCc1ccccc1,/,/,0.21,/,/,/
C/C(=N\NC(=O)C1CCCN(S(=O)(=O)c2ccccc2)C1)c1ccccn1 (stereo not given),5.5,2.93,0.21,-19.1,-0.0572,0.88
O=C(CC(NC(=O)C(F)(F)F)c1ccccc1)Nc1nnc(CCc2ccccc2)s1 (stereo not given),/,/,-0.87,/,/,/
c1coc(Cn2nnnc2CN2CCN(C3CCCCC3)CC2)c1,/,0.00466,-0.58,/,-0.0581,0.15
C=CCSc1nnc(-c2c[nH]c3ccccc23)n1CC,5.1,-0.101,-0.37,61.4*,-0.00934,/
Clc1ccc2nc(C3CCN(Cc4nnnn4C4CCCCC4)CC3)[nH]c2c1,12.4,-2.65,0.12,-9.5,0.514,0.63
CSc1ccc(S(=O)(=O)NCc2ccccc2Cl)cc1,-8.8,-4.02*,-0.86,-7.2,-0.859,2.05
CCCCNC(=O)C(C#N)c1nc2ccccc2nc1N1CCN(c2ccccc2F)CC1 (stereo not given),15.5,-7.54*,0.5[10.2 µM],-2.2,-1.1,-1.37
c1ccc(CC2CCN(C(c3cccs3)c3nnnn3C3CCCC3)CC2)cc1 (stereo not given),4.7,-3.44*,-1.59,-8.1,-0.721,-2.19
Oc1ccccc1Cn1c(-c2ccccc2O)nc2ccccc21,-1.2,-2.79,-1.77,-9.1,-0.442,-2.23
CC(CC(=O)Nc1ccccc1C(F)(F)F)c1ccccc1 (stereo not given),/,/,-0.77,/,/,/
CC(=O)Nc1nnc(-c2ccc3c(c2)CCCC3)o1,10.6,/,-0.23,-6.7,0.445,/
Nc1nonc1C(=O)NCCNCc1ccccc1OCc1ccccc1F,10.7,-6.1*,0.79,-16.7,-0.0217,0.71
COc1cccc(-c2nn(C)c3sc(C(=O)N4CCN(c5ccccn5)CC4)cc23)c1,/,-1.53,-1.37,/,0.335,-3.91*
CCOC(=O)CCN(Cc1sccc1C)S(=O)(=O)c1ccc(F)cc1,-3.7,-2.38,0.1,-8.7,3.79*,-0.09
O=C(CCSc1ccc(Cl)cc1)N1CCN(c2ncccn2)CC1,-19.0,-4.73*,-1.02,-12.6,0.925,1.58
CCCCCC(=O)Nc1cccc(C2=NOC3(C2)C[C@@H](C(N)=O)N(C(=O)C2(C)CC2)C3)c1 (stereo not given in full),/,0.729,/,/,-0.4,/
CC1CCc2c(C(=O)Nc3ccc(OC(F)(F)F)cc3)csc2C1 (stereo not given),/,/,-0.68,/,/,/
O=C(Nc1cccc(F)c1)N(Cc1ccc(Cl)cc1)CC(O)C(F)(F)F (stereo not given),-8.6,-7.16*,-1.67,-7.7,0.205,-0.37
CC(C)(C)NC(=O)C(c1ccco1)N(C(=O)Cn1nnc(-c2ccc(F)cc2)n1)c1ccccc1F (stereo not given),-0.4,-5.02*,-2.19,-12.0,0.757,-1.36
S=C(NCCc1ccccc1)Nc1ccc(Cl)cc1Cl,-12.8,-5.11*,-1.75,1.1,0.281,-1.37
SMILES,PLK1 PBD inh,Cav32 inh,sdo1 growth,PLK1 kinase inh,DAT uptake mod,Pyk2 oligo antag
CN1C(C(=O)NCc2cccc(C(F)(F)F)c2)CC2Cn3c(nc4cc(Cl)c(Cl)cc43)C21 (stereo not given),/,-0.437,/,/,0.979,/
COc1ccc(Cl)cc1NC(=O)CSc1nnc(Cc2cccn2C)n1-c1ccc(F)cc1,/,-6*,-1.42,/,0.118,/
Cc1ccc(C(=O)Nc2ccccc2Oc2ccccc2)cc1[N+](=O)[O-],-1.4,-4.07*,-0.85,3.4,-0.00767,-1.05
Cc1ccc(-c2cc(-c3ccccc3Cl)c(C#N)c(N)n2)o1,-55.0,-0.459,-1.45,-9.2,0.105,-1.38
COc1ccc(OCC(O)CNc2ccc(Br)cc2)cc1 (stereo not given),-23.1,-4.22*,-0.26,-8.1,0.835,-0.56
CCOC(=O)Cn1cnc(-c2ccc([N+](=O)[O-])cc2)c1,/,/,0.09,/,/,/
